Laboratory results from PubChem BioAssay AID1159580 (chemical genetic matrix, 2015).
Values joined by “and” are separate entries in the source; they are usually repeats but may differ in a detail not shown here. Equal entries are not always repeated. Out of some 5,500 compounds screened, about 2,000 (36%) were called active. Roughly 18% stayed inconclusive and do not appear here. Rule as the data show it: active = normalized growth mostly below about 0.91 (no sharp cut-off); inconclusive = no clear call, values can overlap the other calls; inactive = mostly above about 0.92. The list shows a part of the results.

Assay: chemical genetic growth profiling, strain panel (AID 1159580);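 also: tested at 20 µM; growth read once vehicle control cultures reached saturation at 30 °C; 1 = growth at the plate median or of vehicle wells; lower values mean less growth of the strain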
Conditions: S. cerevisiae deletion strains, growth OD

Measured: normalized growth

CC(=O)Oc1ccc(/C=C/c2cc(OC(C)=O)cc(OC(C)=O)c2)cc1
active: locus YDR392W, strain spt3, hits give low values 0.668
inactive: locus YAL021C, strain ccr4, hits give low values 0.979 | locus YAL026C, strain drs2, hits give low values 0.984 | locus YAL030W, strain snc1, hits give low values 0.97 | locus YBL061C, strain skt5, hits give low values 0.976 | locus YBR009C, strain hhf1, hits give low values 0.962 | locus YBR021W, strain FUR4, hits give low values 0.96 | locus YBR023C, strain chs3, hits give low values 0.975 | locus YBR171W, strain sec66, hits give low values 0.978 | locus YBR229C, strain ROT2, hits give low values 0.997 | locus YBR231C, strain swc5, hits give low values 0.986 | locus YBR279W, strain paf1, hits give low values 0.978 | locus YCL011C, strain gbp2, hits give low values 0.972 | locus YCL016C, strain dcc1, hits give low values 0.98 | locus YCL029C, strain bik1, hits give low values 1.01 | locus YCL061C, strain MRC1, hits give low values 0.953 | locus YCL069W, strain vba3, hits give low values 0.984 | locus YCR088W, strain abp1, hits give low values 0.979 | locus YDL005C, strain med2, hits give low values 0.963 | locus YDL035C, strain GPR1, hits give low values 0.984 | locus YDL040C, strain nat1, hits give low values 0.963 | locus YDL074C, strain BRE1, hits give low values 0.982 | locus YDL101C, strain DUN1, hits give low values 0.993 | locus YDL134C, strain PPH21, hits give low values 0.97 | locus YDL185W, strain tfp1, hits give low values 1.02 | locus YDL192W, strain arf1, hits give low values 0.997 | locus YDR001C, strain nth1, hits give low values 0.987 | locus YDR069C, strain doa4, hits give low values 0.966 | locus YDR101C, strain arx1, hits give low values 0.987 | locus YDR137W, strain rgp1, hits give low values 0.925 | locus YDR159W, strain sac3, hits give low values 0.951 | locus YDR162C, strain NBP2, hits give low values 0.977 | locus YDR195W, strain ref2 0.985 | locus YDR297W, strain sur2, hits give low values 0.979 | locus YDR318W, strain mcm21, hits give low values 0.986 | locus YDR334W, strain swr1, hits give low values 0.981 | locus YDR335W, strain msn5, hits give low values 0.987 | locus YDR388W, hits give low values 1 | locus YDR502C, strain sam2, hits give low values 0.999 | locus YEL003W, strain gim4, hits give low values 0.969 | locus YEL037C, strain rad23, hits give low values 0.983 | locus YEL061C, strain CIN8 (second series), hits give low values 0.99 | locus YEL061C, strain CIN8, hits give low values 0.999 | locus YER015W, strain faa2, hits give low values 0.974 | locus YER016W, strain bim1, hits give low values 0.976 | locus YER110C, hits give low values 1.01 | locus YER111C, strain swi4, hits give low values 0.976 | locus YER155C, strain BEM2 (second series), hits give low values 0.924 | locus YER155C, strain BEM2, hits give low values 1.01 | locus YER167W, strain BCK2, hits give low values 0.991 | locus YFR010W, strain ubp6, hits give low values 0.985 | locus YGL078C, strain dbp3, hits give low values 0.996 | locus YGL086W, strain mad1, hits give low values 0.994 | locus YGL167C, strain pmr1, hits give low values 0.978 | locus YGL173C, strain kem1, hits give low values 0.961 | locus YGL227W, strain vid30, hits give low values 0.982 | locus YGL240W, strain doc1, hits give low values 0.942 | locus YGL248W, strain PDE1, hits give low values 0.974 | locus YGL253W, strain hxk2, hits give low values 0.973 | locus YGR135W, strain pre9, hits give low values 0.977 | locus YGR229C, strain SMI1, hits give low values 1.01 | locus YGR252W, strain gcn5, hits give low values 0.951 | locus YHR013C, strain ard1, hits give low values 0.978 | locus YHR027C, strain rpn1, hits give low values 0.975 | locus YHR030C, strain SLT2, hits give low values 1.01 and 1.03 | locus YHR079C, strain IRE1 (second series), hits give low values 1 | locus YHR079C, strain IRE1, hits give low values 1.03 | locus YHR094C, strain hxt1, hits give low values 1 | locus YHR129C, strain ARP1, hits give low values 0.985 | locus YHR142W, strain chs7, hits give low values 0.968 | locus YHR200W, strain rpn10, hits give low values 1.01 | locus YIL066C, strain RNR3, hits give low values 0.965 | locus YIL073C, strain SPO22, hits give low values 1.04 | locus YIL125W, strain kgd1, hits give low values 1.02 | locus YIR030C, strain dcg1, hits give low values 0.99 | locus YJL092W, strain hpr5, hits give low values 0.977 | locus YJL095W, strain BCK1 (second series), hits give low values 0.983 | locus YJL095W, strain BCK1, hits give low values 0.962 and 0.998 | locus YJL115W, strain asf1, hits give low values 0.992 | locus YJL129C, strain trk1, hits give low values 0.978 | locus YJL134W, strain LCB3, hits give low values 1.01 | locus YJL154C, strain vps35, hits give low values 0.983 | locus YJL164C, strain tpk1, hits give low values 0.96 | locus YJL166W, strain qcr8, hits give low values 0.95 | locus YJL168C, strain set2, hits give low values 0.997 | locus YJL187C, strain SWE1 (second series), hits give low values 0.98 | locus YJL187C, strain SWE1, hits give low values 0.993 | locus YJR043C, strain POL32, hits give low values 0.979 | locus YJR066W, strain TOR1, hits give low values 0.972 | locus YJR075W, strain HOC1, hits give low values 0.985 | locus YKL009W, strain mrt4, hits give low values 1.04 | locus YKL068W, hits give low values 1 | locus YKL085W, strain MDH1 (second series), hits give low values 0.999 | locus YKL085W, strain MDH1, hits give low values 0.999 | locus YKL160W, strain elf1, hits give low values 0.959 | locus YKL190W, strain CNB1, hits give low values 1 | locus YKR001C, strain vps1, hits give low values 0.982 | locus YKR026C, strain gcn3, hits give low values 0.979 | locus YKR091W, strain srl3, hits give low values 0.983 | locus YLL001W, strain dnm1, hits give low values 0.966 | locus YLL026W, hits give low values 0.976 | locus YLL041C, strain sdh2, hits give low values 0.98 | locus YLR027C, strain aat2, hits give low values 0.979 | locus YLR039C, strain RIC1, hits give low values 0.928 | locus YLR058C, strain SHM2, hits give low values 0.99 | locus YLR102C, strain apc9, hits give low values 1.03 | locus YLR113W, strain HOG1, hits give low values 0.934 | locus YLR221C, strain rsa3, hits give low values 0.949 | locus YLR258W, strain gsy2, hits give low values 0.957 | locus YLR262C, strain YPT6 (second series), hits give low values 0.907 | locus YLR262C, strain YPT6, hits give low values 0.925 | locus YLR268W, strain sec22, hits give low values 0.999 | locus YLR320W, strain mms22, hits give low values 0.921 | locus YLR330W, strain CHS5, hits give low values 0.996 | locus YLR342W, strain FKS1 (second series), hits give low values 1.01 | locus YLR342W, strain FKS1, hits give low values 0.968 | locus YLR357W, strain rsc2, hits give low values 0.937 | locus YLR370C, strain arc18, hits give low values 0.981 | locus YLR371W, strain rom2, hits give low values 0.995 | locus YLR384C, strain iki3, hits give low values 0.959 | locus YLR418C, strain cdc73, hits give low values 0.889 | locus YML016C, strain PPZ1, hits give low values 0.999 | locus YML032C, strain rad52, hits give low values 1.01 | locus YML120C, strain ndi1, hits give low values 0.985 | locus YML124C, strain tub3, hits give low values 0.998 | locus YMR078C, strain ctf18, hits give low values 1.01 | locus YMR125W, strain sto1, hits give low values 0.974 | locus YMR129W, hits give low values 0.985 | locus YMR205C, strain PFK2, hits give low values 0.948 | locus YMR223W, strain ubp8, hits give low values 0.959 | locus YMR231W, strain pep5, hits give low values 0.965 | locus YMR263W, strain SAP30, hits give low values 0.988 | locus YMR307W, strain GAS1, hits give low values 1.16 | locus YNL067W, strain RPL9B, hits give low values 0.973 | locus YNL071W, strain lat1, hits give low values 0.952 | locus YNL153C, strain GIM3, hits give low values 0.989 | locus YNL183C, strain NPR1, hits give low values 0.935 | locus YNL209W, strain ssb2, hits give low values 0.984 | locus YNL233W, strain BNI4, hits give low values 0.948 | locus YNL248C, strain rpa49, hits give low values 0.961 | locus YNL250W, strain rad50, hits give low values 0.998 | locus YNL271C, strain bni1, hits give low values 1.02 | locus YNL298W, strain CLA4, hits give low values 0.989 | locus YNL307C, strain MCK1, hits give low values 0.977 | locus YNL322C, strain KRE1 (second series), hits give low values 0.964 | locus YNR049C, strain mso1, hits give low values 0.978 | locus YNR052C, strain pop2, hits give low values 0.981 | locus YOL006C, strain TOP1, hits give low values 0.883 | locus YOL012C, strain htz1 0.967 | locus YOL147C, strain pex11, hits give low values 1 | locus YOR001W, strain rrp6, hits give low values 0.96 | locus YOR061W, strain CKA2, hits give low values 1.01 | locus YOR069W, strain VPS5, hits give low values 1 | locus YOR070C, strain gyp1, hits give low values 0.959 | locus YOR080W, strain dia2, hits give low values 1.01 | locus YOR083W, strain WHI5, hits give low values 0.958 | locus YOR106W, strain vam3, hits give low values 0.988 | locus YOR136W, strain idh2, hits give low values 1.01 | locus YOR144C, strain elg1, hits give low values 1.01 | locus YOR184W, strain ser1, hits give low values 0.904 | locus YOR231W, strain MKK1, hits give low values 1 | locus YOR265W, strain rbl2, hits give low values 0.968 | locus YOR270C, strain vph1, hits give low values 0.919 | locus YOR290C, strain snf2, hits give low values 0.944 | locus YOR316C, strain cot1, hits give low values 1.02 | locus YPL051W, strain arl3, hits give low values 0.98 | locus YPL055C, strain LGE1, hits give low values 0.947 | locus YPL078C, strain atp4, hits give low values 0.963 | locus YPL106C, strain sse1, hits give low values 0.91 | locus YPL240C, strain hsp82, hits give low values 0.976 | locus YPL241C, strain CIN2, hits give low values 0.998 | locus YPL256C, strain CLN2, hits give low values 1.04 | locus YPR119W, strain clb2, hits give low values 1.01 | locus YPR141C, strain kar3, hits give low values 1.01 | locus YPR163C, strain tif3, hits give low values 0.994 | locus YPR167C, strain met16, hits give low values 1.02 | strain wtn01, hits give low values 1.01
